Laboratory results reported in PubChem BioAssay (Tox21).
Where “and” joins values, the source holds several entries; their conditions need not be identical. Equal entries are not always repeated. Inconclusive results are not listed. Where a call stands in place of a potency, no number is given. Calls of active or inactive are those of the source. Unless noted, calls come from the whole dose curve; as a rule, active = well fitted curve in the direction sought with a large enough effect in the repeat runs; inconclusive = weak or mixed curves; inactive = no such curve, though single readings can be large; an effect the other way counts as inactive or inconclusive.

Columns and labels:
[1] = qHTS assay to identify small molecule antagonists of the retinoid acid receptor (RAR) signaling pathway - cell viability counter screen (AID 1159551); note: nearly all actives have a fitted effect of over 35% in size
Method in brief: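 Viability of C3RL4 cells is quantified from ATP by luminescence after 6 h treatment at 37 C with compounds and 1 uM retinol.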

[2] = target: Luciferin 4-monooxygenase (Photinus pyralis) (UniProt P08659); experiment: qHTS assay to identify small molecule inhibitors of firefly luciferase (AID 1224835); note: series mostly up to about 120 µM; nearly all actives have a fitted effect of over 25% in size
Chain of Luciferin 4-monooxygenase (Photinus pyralis) (P08659 whole entry, looked up): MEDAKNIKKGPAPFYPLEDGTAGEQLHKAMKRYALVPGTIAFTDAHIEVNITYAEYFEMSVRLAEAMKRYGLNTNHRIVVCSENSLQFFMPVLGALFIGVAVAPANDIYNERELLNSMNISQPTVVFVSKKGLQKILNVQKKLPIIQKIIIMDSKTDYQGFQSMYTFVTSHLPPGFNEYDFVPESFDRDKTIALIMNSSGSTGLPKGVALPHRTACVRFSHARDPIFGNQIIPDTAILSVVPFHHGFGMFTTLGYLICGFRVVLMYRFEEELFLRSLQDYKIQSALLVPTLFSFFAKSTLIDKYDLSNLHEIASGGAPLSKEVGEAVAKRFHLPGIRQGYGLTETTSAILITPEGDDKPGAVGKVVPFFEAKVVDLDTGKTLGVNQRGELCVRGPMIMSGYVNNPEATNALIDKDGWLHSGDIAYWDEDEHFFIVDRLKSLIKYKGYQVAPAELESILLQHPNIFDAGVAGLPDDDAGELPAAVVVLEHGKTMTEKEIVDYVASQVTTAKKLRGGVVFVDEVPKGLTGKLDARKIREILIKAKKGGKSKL
Method in brief: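 Biochemical qHTS: compounds run as interplate titrations against purified firefly enzyme, with D-luciferin and ATP each at its KM concentration. Light output recorded by CCD imaging.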

[3] = qHTS assay to identify small molecule agonists of the constitutive androstane receptor (CAR) signaling pathway - cell viability counter screen (AID 1224836); note: nearly all actives have a fitted effect of over 45% in size; note: potency is the fitted concentration of half-maximal effect
Method in brief: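 23 h treatment, 37 C, 5% CO2. Cell line: HepG2 stably expressing hCAR with a CYP2B6-2.2kb construct. Co-treatment: PK11195, 0.75 uM final. Read-out: CellTiter-Fluor fluorescence intensity.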

[4] = qHTS assay to identify small molecule antagonists of the constitutive androstane receptor (CAR) signaling pathway - cell viability counter screen (AID 1224837); note: nearly all actives have a fitted effect of over 45% in size; note: potency is the fitted concentration of half-maximal effect
Method in brief: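 In quantitative HTS format, compounds at 15 concentrations were applied to HepG2 cells double-transfected with hCAR and CYP2B6-2.2kb under 50 nM CITCO stimulation; live-cell protease activity was read after 23 hr via CellTiter-Fluor.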

[5] = target: Nuclear receptor subfamily 1 group I member 3 (Homo sapiens) (UniProt Q14994); experiment: qHTS assay to identify small molecule antagonists of the constitutive androstane receptor (CAR) signaling pathway (AID 1224838); note: nearly all actives have a fitted effect of over 40% in size; note: potency is the fitted concentration of half-maximal effect
Chain of Nuclear receptor subfamily 1 group I member 3 (Homo sapiens) (Q14994 whole entry, looked up): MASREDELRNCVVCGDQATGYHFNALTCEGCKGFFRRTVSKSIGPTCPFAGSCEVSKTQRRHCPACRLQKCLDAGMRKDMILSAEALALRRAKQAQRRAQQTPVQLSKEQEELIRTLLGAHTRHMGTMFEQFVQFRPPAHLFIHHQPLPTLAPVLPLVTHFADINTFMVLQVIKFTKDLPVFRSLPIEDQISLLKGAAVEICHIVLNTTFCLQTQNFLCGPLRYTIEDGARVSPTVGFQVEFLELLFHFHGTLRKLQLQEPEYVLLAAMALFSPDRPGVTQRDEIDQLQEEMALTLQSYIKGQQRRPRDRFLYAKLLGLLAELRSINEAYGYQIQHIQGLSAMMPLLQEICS
Method in brief: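 CITCO-stimulated (50 nM final) HepG2 cells stably transfected with hCAR and CYP2B6-2.2kb luciferase were exposed to compounds at 15 concentrations for 24 h at 37 C/5% CO2. A luciferase reagent was added and luminescence recorded after 30 min.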

[6] = target: Thyrotropin receptor (Homo sapiens) (UniProt P16473); experiment: qHTS assay to identify small molecule agonists of the thyroid stimulating hormone receptor (TSHR) signaling pathway (AID 1224843; calls by dose curve; note: nearly all actives have a fitted effect of over 45% in size)
Chain of Thyrotropin receptor (Homo sapiens) (P16473 whole entry, looked up): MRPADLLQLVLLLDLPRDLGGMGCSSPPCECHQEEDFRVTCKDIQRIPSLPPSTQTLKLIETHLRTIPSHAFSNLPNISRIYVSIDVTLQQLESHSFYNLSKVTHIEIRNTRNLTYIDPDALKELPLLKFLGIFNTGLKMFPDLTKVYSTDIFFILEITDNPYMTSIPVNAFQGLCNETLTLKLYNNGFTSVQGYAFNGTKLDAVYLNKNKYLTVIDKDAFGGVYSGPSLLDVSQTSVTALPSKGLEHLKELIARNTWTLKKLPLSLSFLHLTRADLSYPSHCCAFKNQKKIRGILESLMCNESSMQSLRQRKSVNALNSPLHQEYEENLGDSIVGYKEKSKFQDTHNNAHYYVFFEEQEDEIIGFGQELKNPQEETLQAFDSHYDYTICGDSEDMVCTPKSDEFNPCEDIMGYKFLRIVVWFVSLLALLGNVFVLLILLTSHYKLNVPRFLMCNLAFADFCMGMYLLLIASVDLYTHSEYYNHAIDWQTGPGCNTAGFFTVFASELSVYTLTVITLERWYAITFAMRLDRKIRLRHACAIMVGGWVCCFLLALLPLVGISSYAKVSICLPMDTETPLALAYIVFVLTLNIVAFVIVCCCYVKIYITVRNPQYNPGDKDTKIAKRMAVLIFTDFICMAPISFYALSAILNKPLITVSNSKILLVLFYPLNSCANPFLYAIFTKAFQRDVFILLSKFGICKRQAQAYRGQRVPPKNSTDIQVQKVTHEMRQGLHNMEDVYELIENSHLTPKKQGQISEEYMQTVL
Method in brief: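 Agonist-mode screen: TSHR HEK293 cells received test chemicals for half an hour at room temperature, then HTRF cAMP detection reagents for one hour prior to fluorescence measurement. Each chemical ran as a 15-concentration series, triplicated.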

[7] = qHTS assay to identify small molecule antagonists of the retinoic acid receptor (RAR) signaling pathway (AID 1159552; note: potency is the fitted concentration of half-maximal effect; nearly all actives have a fitted effect of over 50% in size)
Method in brief: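 Test chemicals and DMSO controls were pin-transferred onto C3RL4 cells a day after seeding; retinol (1 uM final) followed at once. Luminescent reporter output was quantified after 6 hr of co-incubation and 30 min with detection reagent.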

[8] = qHTS assay to identify small molecule agonists of the retinoic acid receptor (RAR) signaling pathway (AID 1159553)
Method in brief: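 Compounds dissolved in DMSO were pinned onto C3RL4 cells seeded the previous day, and plates were held 6 hr at 37 C. RARE-driven luciferase output was then read by luminescence.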

[9] = qHTS assay to identify small molecule antagonists of the estrogen related receptor (ERR) signaling pathway from Tox21 library - cell viability counter screen (AID 1224834); note: nearly all actives have a fitted effect of over 30% in size; note: potency is the fitted concentration of half-maximal effect
Method in brief: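 In this quantitative HTS format, ERR cells receive compounds in DMSO and are incubated for 17.5 h at 37 C. Live-cell protease activity is then detected with CellTiter-Fluor.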

[10] = target: Nuclear receptor subfamily 1 group I member 3 (Homo sapiens) (UniProt Q14994); experiment: qHTS assay to identify small molecule agonists of the constitutive androstane receptor (CAR) signaling pathway (AID 1224839);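 note: HepG2 cells stably carrying human CAR and a CYP2B6 luciferase reporter; series mostly up to about 92 µM; nearly all actives have a fitted effect of over 15% in size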
Method in brief: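 Compounds tested at 15 concentrations on HepG2 cells stably harbouring hCAR and CYP2B6-2.2kb reporter constructs, co-treated with PK11195 (0.75 uM final), 24 h at 37 C; luminescent reporter signal quantified.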

[11] = qHTS assay to identify small molecule antagonists of the estrogen related receptor signaling pathway with the pleiotropic PPARgamma coactivator (PGC) from Tox21 10K library - cell viability counter screen (AID 1224840; active = well fitted cell-killing curve with a large enough effect in the repeat runs, not every such curve was filed as active; note: nearly all actives have a fitted effect of over 40% in size; note: potency is the fitted concentration of half-maximal effect)
Method in brief: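 Viability counter screen, PGC/ERR cells: 17.5 h compound exposure at 37 C, CellTiter-Fluor fluorescence endpoint.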

[12] = qHTS assay to identify small molecule antagonists of the estrogen related receptor signaling pathway with the pleiotropic PPARgamma coactivator (PGC) from Tox21 10K library (AID 1224841; call rule not given here; note: actives are mostly falling curves and most rising ones were filed inactive; nearly all actives have a fitted effect of over 50% in size; note: potency is the fitted concentration of half-maximal effect)
Method in brief: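 In the PGC/ERR line, DMSO solutions of test chemicals are pin-delivered to 2,000 cells/well six hours after dispensing. Following eighteen hours' incubation, One-Glo reagent is added and luminescence recorded.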

[13] = qHTS assay to identify small molecule agonists of the estrogen related receptor signaling pathway with the pleiotropic PPARgamma coactivator (PGC) from Tox21 10K library (AID 1224842); note: nearly all actives have a fitted effect of over 15% in size
Method in brief: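 PGC/ERR reporter cell line, 2,000 cells per well, incubated 6 h at 37 C before 23 nL compound in DMSO was added. After 18 h at 37 C, One-Glo luminescence read following 30 min at room temperature.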

SMILES: SCc1ccco1
- Potency [1]: inactive
- Potency [2]: inactive
- Potency [3]: inactive
- Potency [4]: inactive
- Potency [5]: inactive
- Potency [6]: inactive

SMILES: COc1cccc(C(=O)CCN[C@@H](C)[C@H](O)c2ccccc2)c1
- Potency [7]: 26.6 µM (active)
- Potency [8]: inactive
- Potency [9]: inactive
- Potency [2]: inactive
- Potency [3]: inactive
- Potency [10]: inactive
- Potency [11]: inactive
- Potency [12]: inactive
- Potency [13]: inactive
- Potency [6]: inactive

SMILES: CC[C@H](C)[C@H]1O[C@]2(C=C[C@@H]1C)C[C@@H]1C[C@@H](C/C=C(\C)[C@@H](O[C@H]3C[C@H](OC)[C@@H](O[C@H]4C[C@H](OC)[C@@H](O)[C@H](C)O4)[C@H](C)O3)[C@@H](C)/C=C/C=C3\CO[C@@H]4[C@H](O)C(C)=C[C@@H](C(=O)O1)[C@]34O)O2
- Potency [7]: 32.2 µM (active)
- Potency [9]: 16.1 µM (active)
- Potency [2]: inactive
- Potency [3]: 32.2 µM (active)
- Potency [4]: 32.2 µM (active)
- Potency [5]: 40.5 µM (active)
- Potency [10]: inactive
- Potency [11]: 28.7 µM (active)
- Potency [12]: 7.2 µM (active)
- Potency [13]: inactive

SMILES: CCc1nn(C)c(C(=O)NCc2ccc(C(C)(C)C)cc2)c1Cl
- Potency [7]: 27.3 µM (active)
- Potency [9]: 30.6 µM (active)
- Potency [2]: inactive
- Potency [4]: inactive
- Potency [10]: inactive
- Potency [12]: 0.0611 µM (active)
- Potency [13]: inactive

SMILES: CC(C)(C)C(O)/C(=C\c1ccc(Cl)cc1Cl)n1cncn1 (centres undefined)
- Potency [7]: 58.7 µM (active)
- Potency [9]: 65.9 µM (active)
- Potency [2]: inactive
- Potency [5]: inactive
- Potency [11]: 58.7 µM (active)
- Potency [12]: 29.4 µM (active)
- Potency [13]: inactive

SMILES: [Cd+2].[Cl-].[Cl-]
- Potency [1]: inactive
- Potency [9]: 24.5 µM (active) and 6.11 µM (active)
- Potency [4]: 4.36 µM (active) and 9.69 µM (active)
- Potency [11]: 4.9 µM (active) and 2.73 µM (active)
